Laboratory results taken from PubChem BioAssay AID1159580 (chemical genetic matrix, 2015).
The campaign covered roughly 5,500 compounds. About 2,000 (36%) were called active. Not shown: some 18% with an inconclusive outcome. Rule as the data show it: active = normalized growth mostly below about 0.91 (no sharp cut-off); inconclusive = no clear call, values can overlap the other calls; inactive = mostly above about 0.92. The list shows a part of the results.

Test: chemical genetic growth profiling, strain panel (AID 1159580);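 also: tested at 20 µM; growth read once vehicle control cultures reached saturation at 30 °C; 1 = growth at the plate median or of vehicle wells; lower values mean less growth of the strain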
Conditions: S. cerevisiae deletion strains, growth OD

Measured: normalized growth

CCNC(=O)[C@H]1O[C@@H](n2cnc3c(N)nc(NCCc4ccc(CCC(=O)O)cc4)nc32)C(O)[C@H]1O (some centres undefined)
inactive: locus YAL040C, strain CLN3, stronger effect = lower value 0.963 | locus YCL061C, strain MRC1 (second series), stronger effect = lower value 0.991 | locus YDR363W, strain ESC2, stronger effect = lower value 0.972 | locus YER002W, strain NOP16, stronger effect = lower value 0.995 | locus YGR078C, strain PAC10, stronger effect = lower value 0.992 | locus YJR075W, strain HOC1, stronger effect = lower value 0.999 | locus YMR307W, strain GAS1, stronger effect = lower value 1 | locus YNL153C, strain GIM3, stronger effect = lower value 1 | locus YNL175C, strain NOP13, stronger effect = lower value 0.98 | locus YNL197C, strain WHI3, stronger effect = lower value 0.981 | locus YNL224C, strain SQS1, stronger effect = lower value 1.03 | locus YOR083W, strain WHI5 (second series), stronger effect = lower value 0.978 | locus YPL055C, strain LGE1, stronger effect = lower value 0.953 | locus YPL241C, strain CIN2, stronger effect = lower value 0.976
